Data reported in PubChem BioAssay (NCI).
This is part of a sample that, as a whole, favours compounds with a hit. Of some 83,000 tested, about 20% had one in any assay.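 Treatment: one concentration, 48 hours, 96-well format. Scoring: percent growth, with anything below 10 considered active.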 Activity calls are given as the source filed them.

Tests used:
Assay in all cases: NCI-60 one-dose screen, 48 h (100 = growth as untreated, 0 = no growth, -100 = all killed)
Details in all cases: 10 µM
RPMI-8226 leukemia = tested on: RPMI-8226 leukemia
OVCAR-8 ovarian = tested on: OVCAR-8 ovarian
OVCAR-5 ovarian = tested on: OVCAR-5 ovarian
OVCAR-4 ovarian = tested on: OVCAR-4 ovarian
SK-OV-3 ovarian = tested on: SK-OV-3 ovarian
IGROV1 ovarian = tested on: IGROV1 ovarian
OVCAR-3 ovarian = tested on: OVCAR-3 ovarian
HS 578T breast = tested on: HS 578T breast
NCI/ADR-RES ovarian = tested on: NCI/ADR-RES ovarian
T-47D breast = tested on: T-47D breast
BT-549 breast = tested on: BT-549 breast
MDA-MB-435 melanoma = tested on: MDA-MB-435 melanoma
SW-620 colon = tested on: SW-620 colon
MCF7 breast = tested on: MCF7 breast
HCT-116 colon = tested on: HCT-116 colon
HCC-2998 colon = tested on: HCC-2998 colon
KM12 colon = tested on: KM12 colon

Measured: growth

C/C(N)=C(\C#N)C(=O)c1ccccc1
inactive: RPMI-8226 leukemia 99.2% | OVCAR-8 ovarian 103% | OVCAR-5 ovarian 97.9% | OVCAR-4 ovarian 104% | SK-OV-3 ovarian 99.5% | IGROV1 ovarian 101% | OVCAR-3 ovarian 112% | HS 578T breast 111% | NCI/ADR-RES ovarian 105% | T-47D breast 94.1% | BT-549 breast 113% | MDA-MB-435 melanoma 100% | SW-620 colon 106% | MCF7 breast 96.6% | HCT-116 colon 102% | HCC-2998 colon 102% | KM12 colon 107%

O=C(Nc1cccc(Br)c1)c1cc(=O)[nH]c2ccccc12
inactive: RPMI-8226 leukemia 80.2% | OVCAR-8 ovarian 92.9% | OVCAR-5 ovarian 90.8% | OVCAR-4 ovarian 97.6% | SK-OV-3 ovarian 97.7% | IGROV1 ovarian 17.9% | OVCAR-3 ovarian 92.4% | HS 578T breast 105% | NCI/ADR-RES ovarian 88.6% | T-47D breast 92.1% | BT-549 breast 82.1% | MDA-MB-435 melanoma 101% | SW-620 colon 102% | MCF7 breast 84% | HCT-116 colon 109% | HCC-2998 colon 104% | KM12 colon 101%

COc1cc(-c2cc(C(=O)N3CCN(C(=O)c4ccccc4NCc4cccs4)CC3)nc3cc(-c4ccccc4)nn23)cc(OC)c1OC
active: OVCAR-3 ovarian 9.27% | MDA-MB-435 melanoma 6.28%
inactive: RPMI-8226 leukemia 75.2% | OVCAR-8 ovarian 90% | OVCAR-5 ovarian 86.6% | OVCAR-4 ovarian 89.4% | SK-OV-3 ovarian 86.7% | IGROV1 ovarian 36.6% | HS 578T breast 85.7% | NCI/ADR-RES ovarian 52.6% | T-47D breast 79.6% | BT-549 breast 83.8% | SW-620 colon 51% | MCF7 breast 23.6% | HCT-116 colon 55.9% | HCC-2998 colon 101% | KM12 colon 27.5%

COc1ccc(-c2nc(-c3nc4ccc(OC)cc4[nH]3)cc3c2[nH]c2ccccc23)cc1
active: RPMI-8226 leukemia -28.2%
inactive: OVCAR-8 ovarian 17.5% | OVCAR-5 ovarian 90% | OVCAR-4 ovarian 52.8% | SK-OV-3 ovarian 99.2% | IGROV1 ovarian 21.1% | OVCAR-3 ovarian 51.9% | HS 578T breast 18.8% | NCI/ADR-RES ovarian 32.9% | T-47D breast 25.5% | BT-549 breast 39.8% | MDA-MB-435 melanoma 39.2% | SW-620 colon 40.6% | MCF7 breast 31.8% | HCT-116 colon 21.3% | HCC-2998 colon 57.4% | KM12 colon 20.4%

CN(C)c1ccc(/C=C/C=N/NC(=O)c2cc(O)c(O)c(O)c2)cc1
inactive: RPMI-8226 leukemia 99.9% | OVCAR-8 ovarian 89.3% | OVCAR-5 ovarian 102% | OVCAR-4 ovarian 67.8% | SK-OV-3 ovarian 99.3% | IGROV1 ovarian 100% | OVCAR-3 ovarian 90.9% | HS 578T breast 100% | NCI/ADR-RES ovarian 102% | T-47D breast 25.3% | BT-549 breast 89.7% | MDA-MB-435 melanoma 96.7% | SW-620 colon 43.4% | MCF7 breast 87.8% | HCT-116 colon 52.7% | HCC-2998 colon 109% | KM12 colon 104%

Cn1c(N)c(N=Nc2ccc(S(=O)(=O)Nc3nccs3)cc2)c(=O)n(C)c1=O
active: T-47D breast -10.2%
inactive: RPMI-8226 leukemia 100% | OVCAR-8 ovarian 100% | OVCAR-5 ovarian 115% | OVCAR-4 ovarian 106% | SK-OV-3 ovarian 103% | IGROV1 ovarian 91.2% | OVCAR-3 ovarian 103% | HS 578T breast 106% | NCI/ADR-RES ovarian 96% | BT-549 breast 97.9% | MDA-MB-435 melanoma 101% | SW-620 colon 99% | MCF7 breast 101% | HCT-116 colon 109% | HCC-2998 colon 95.9% | KM12 colon 104%

COc1cc(-c2nn3c(/C=C4/C(=O)Nc5ccccc54)c(-c4ccc(C)cc4)nc3s2)cc(OC)c1OC
active: OVCAR-4 ovarian -17.3% | HS 578T breast -19.4%
inactive: RPMI-8226 leukemia 45.4% | OVCAR-8 ovarian 46.8% | OVCAR-5 ovarian 85.9% | SK-OV-3 ovarian 79.5% | IGROV1 ovarian 77.4% | OVCAR-3 ovarian 43.6% | NCI/ADR-RES ovarian 41.8% | T-47D breast 63.6% | BT-549 breast 22.8% | MDA-MB-435 melanoma 33.6% | SW-620 colon 54.8% | MCF7 breast 39.4% | HCT-116 colon 24% | HCC-2998 colon 85.1% | KM12 colon 51%

O=C(CCCCC[P+](c1ccccc1)(c1ccccc1)c1ccccc1)NC(COC(=O)C(Cl)Cl)(COC(=O)C(Cl)Cl)COC(=O)C(Cl)Cl
inactive: RPMI-8226 leukemia 83.3% | OVCAR-8 ovarian 95% | OVCAR-5 ovarian 98.6% | OVCAR-4 ovarian 100% | SK-OV-3 ovarian 94.3% | IGROV1 ovarian 100% | OVCAR-3 ovarian 103% | HS 578T breast 110% | NCI/ADR-RES ovarian 114% | T-47D breast 90.8% | BT-549 breast 94.9% | MDA-MB-435 melanoma 102% | SW-620 colon 107% | MCF7 breast 95.2% | HCT-116 colon 100% | HCC-2998 colon 109% | KM12 colon 107%

COc1ccc2c(c1)C(=O)c1c-2c(OCCN2CCCCC2)nc2ccc(OC)cc12
inactive: RPMI-8226 leukemia 16.4% | OVCAR-8 ovarian 18.6% | OVCAR-5 ovarian 63.6% | OVCAR-4 ovarian 41.9% | SK-OV-3 ovarian 34.5% | OVCAR-3 ovarian 22% | HS 578T breast 57.8% | NCI/ADR-RES ovarian 26% | T-47D breast 36.6% | BT-549 breast 51.3% | MDA-MB-435 melanoma 23.9% | HCC-2998 colon 39.8% | KM12 colon 29.2%
active: IGROV1 ovarian 4.11% | SW-620 colon 8.07% | MCF7 breast 9.47% | HCT-116 colon 7.15%
